High-throughput results deposited in PubChem by National Center for Advancing Translational Sciences (NCATS).
In the library only some 2.4% were active in any assay of this set; here they are far more common.
D2 PAM-1 – D2 dopamine receptor (human) potentiation; AID 485347; potentiation, % at 10 µM; P14416; HEK293 T-REx D2, calcium flux, EC20 dopamine potentiation; 340,000 tested, 0.34% active;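 active = potentiation over 3 SD above the plate norm, cut at about 30% in these data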; note: 0% is about no effect
Target sequence (P14416 whole entry, looked up): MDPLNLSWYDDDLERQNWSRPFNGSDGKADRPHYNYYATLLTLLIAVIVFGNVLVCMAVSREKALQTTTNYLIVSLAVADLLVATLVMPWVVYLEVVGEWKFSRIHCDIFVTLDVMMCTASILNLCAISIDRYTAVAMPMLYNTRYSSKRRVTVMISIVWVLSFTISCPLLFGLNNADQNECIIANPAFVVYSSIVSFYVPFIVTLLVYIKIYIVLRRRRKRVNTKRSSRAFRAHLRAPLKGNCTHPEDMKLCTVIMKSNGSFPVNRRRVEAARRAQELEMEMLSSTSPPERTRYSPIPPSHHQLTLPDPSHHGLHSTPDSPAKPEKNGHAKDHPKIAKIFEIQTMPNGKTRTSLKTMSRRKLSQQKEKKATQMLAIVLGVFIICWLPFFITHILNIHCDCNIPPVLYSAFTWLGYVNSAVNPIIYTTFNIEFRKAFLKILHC
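Tetracycline-induced Hek293 Trex D2 cells, force-coupled to calcium, loaded with no-wash calcium dye. Compound added with 180 s kinetic read for agonism, then EC20 dopamine and a further 180 s read for potentiation.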
D2 ag-1 – D2 dopamine receptor (human) agonism; P14416; HEK293 T-REx D2 cells, calcium flux agonist mode; activation, % at 2 µM; 340,000 tested, 0.53% active;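 active = activation over 3 SD above normal in the single-dose calcium agonist read, cut at about 30% in these data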; note: 0% is about no effect
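HEK293 Trex D2 cells, tetracycline-induced, o/n 30 C 5% CO2; no-wash Ca dye, RT 30–90 min; 10-cycle baseline, 23 nl cpd added, kinetic Ca read 180 s; agonist hits = positive Ca response.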
D2 PAM-2 – human D2 receptor positive allosteric modulation. P14416. 360,000 tested, 0.23% active. AID 624464. DiscoveRx D2 beta-arrestin cells, luminescence, 90 min; 100% = 57 uM dopamine signal. potentiation, % (test concentration not listed); in the data active = potentiation above about 50%; inconclusive = mostly about 30% to 49%
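D2 cells co-treated with compound plus 50 nM dopamine (EC20) for 90 min at 37 deg C to detect potentiation. Beta-arrestin recruitment was read as enzyme-fragment luminescence after 1 h at ambient temperature. Full response was set by 57 uM dopamine.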
D2 antag – antagonizes the human D2 dopamine receptor. P14416. HEK293 TREx D2 cells, calcium flux, dopamine EC80. inhibition, % at 10 µM. 340,000 tested, 2% active; in the data active = inhibition above about 30%; inactive = below that, where a call was filed; note: 0% is about no effect
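Measurement of antagonist activity uses fluorescent calcium dye in inducible HEK293 T-REx D2 cells: 10 s baseline, compound addition with 180 s read, EC80 dopamine addition with a further 180 s read.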
D2 ag-2 – human D2 receptor agonism in beta-arrestin assay; AID 624465; P14416; DiscoveRx PathHunter D2 beta-arrestin, luminescence, 90 min; 100% = 57 uM dopamine signal; activation, % (concentration not given with the values); 360,000 tested, 0.084% active; in the data active = activation above about 40%; inconclusive = between about 15% and that limit
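DiscoveRx PathHunter D2 beta-arrestin cells (2,100/well) attached overnight, then compound-stimulated 90 min at 37 C in HBSS/10 mM HEPES/0.1% Tween-20 buffer; beta-galactosidase complementation read by luminescence after 1 h at ambient temperature. Dopamine 57 uM final (EC100) as control.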
An asterisk follows results filed as active; ? = inconclusive; . = not tested or not shown.

SMILES	D2 PAM-1	D2 ag-1	D2 PAM-2	D2 antag	D2 ag-2
CCOC(=O)C1(CC2CC2)CCN(Cc2ccc(C(=O)OC)cc2)CC1	-23	0	-14	72*	-2
O=C(Nc1ccc(O)cc1C(=O)O)c1cccs1	25	0	10	35*	-1
CCCCCCSc1ccc(-c2nc3ccc(C)cn3c2NCc2ccccc2)cc1	-6	0	-4	34*	-2
CCOC(=O)c1ccc(NC(=O)c2c(NCc3cc(OC)c(OC)cc3OC)sc3c2CCCC3)cc1	23	1	.	.	.
Cc1ccc(S(=O)(=O)C(CNS(=O)(=O)c2cc(F)ccc2F)c2cccs2)cc1 (stereo not drawn)	-1	-1	.	.	.
N/C(Cc1ccc([N+](=O)[O-])cc1)=N\OC(=O)c1ccccc1Br	-11	1	122*	3	41*
COc1ccccc1CN=c1c([N+](=O)[O-])nn(-c2ccc3c(c2)OCCO3)n1O	5	-1	129*	8	?
O=c1oc(-c2ccc(F)cc2)nc2ccsc12	-4	0	-19	0	-3
Fc1ccc(C(c2ccc(F)cc2)N2CCN(C/C=C/c3ccccc3)CC2)cc1	-25	-1	-30	65*	-2
Cc1cccc(N2CCN(S(=O)(=O)c3cc(C(=O)Nc4ccccc4Cl)ccc3F)CC2)c1C	-21	.	.	.	.
O=C(COC(=O)/C=C/c1ccc(OC(F)F)cc1)NC1CCCC1	8	0	-16	32*	-3
CCOc1ccccc1N1C(=O)CC(Sc2ncccc2C(=O)O)C1=O (stereo not drawn)	-11	0	5	36*	-1
COc1ccc(NC(=O)CSc2nc3c(cc2C#N)CN(C)CC3)cc1	-21	0	-18	19	-2
Cc1ccc(-c2nc(CS(=O)CC(=O)NCCN(CC(C)C)CC(C)C)c(C)o2)cc1 (stereo not drawn)	106*	-1	-4	1	-1
CC(C)(C)c1nn(-c2ccccc2)c2[nH]c(=O)c(C=O)cc12	1	-2	-22	39*	-11
COc1ccc(CCNC(=O)[C@H](C)NC(=O)N2CCn3c2nc2ccccc23)cc1OC	-4	0	-9	37*	-4
O=C(c1cc([N+](=O)[O-])ccc1Cl)N1CCN(c2ccc([N+](=O)[O-])cc2)CC1	7	0	7	41*	8
COC(=O)CC(NS(=O)(=O)c1cccs1)c1cccc2ccccc12 (stereo not drawn)	2	0	-3	46*	-2
Cc1ccc(S(=O)(=O)CCN2CCN(c3ccccc3)CC2)cc1	-16	9	-12	30*	0
Cn1nc(-c2ccccc2F)c2cc(C(=O)NCc3ccccc3Cl)sc21	5	-1	.	.	.
O=C(CSc1ccccn1)Nc1nonc1[N+](=O)[O-]	7	2	-8	-15	63*
O=C(CCN1C(=O)c2ccc([N+](=O)[O-])cc2C1=O)Nc1ccc(O)cc1C(=O)O	17	-2	61*	-2	?
COc1cc(C(=O)O/N=C2\C=CC(=O)C(C)=C2)cc(OC)c1OC	-4	1	28	-1	13
COc1ccc(-n2cnc3cc(C(=O)NC4CCCCCC4)ccc32)cc1	0	1	.	.	.
Oc1ccc(/C=N/N=C/c2ccc(O)c(O)c2)cc1O	7	0	4	12	10
SMILES	D2 PAM-1	D2 ag-1	D2 PAM-2	D2 antag	D2 ag-2
Clc1ccc2oc(-c3ccccn3)nc2c1	4	1	4	-12	0
CCOc1ccc(NC(=O)CSc2nnc(C3CC3)n2C2CC2)cc1	4	0	2	43*	-7
CC(C)N1CCc2c(sc(NC(=S)NC(=O)c3ccccc3)c2C#N)C1	1	3	-9	1	-9
O=C(COC(=O)c1cccnc1Cl)c1ccc(Cl)s1	.	.	-6	.	-9
COCCNC(=O)CNC(=O)c1nn(-c2ccc(OC)c(Cl)c2)c(=O)c2ccccc12	5	0	-4	18	-4
O=c1[nH]nc(C(F)(F)F)c2nnn(Cc3ccccc3Cl)c12	-1	0	1	-1	5
CCOC(=O)c1c(C)oc2ccc(N(C(C)=O)S(=O)(=O)c3c(C)cc(C)cc3C)cc12	-21	0	.	.	.
CC(C)c1ccc(-c2nnn(CCC(=O)O)n2)cc1	1	-1	81*	23	?
Cc1cccc(C)c1OCC(=O)N/N=C/c1cc2c(cc1[N+](=O)[O-])OCO2	-8	-3	1	30*	0
CCC(C)(C)NC(=O)C(c1cccn1C)N(C(=O)Cn1nnc2ccccc21)c1ccc(OC)cc1OC (stereo not drawn)	1	0	-12	30*	-3
CC(C)c1cccc(OCCN2CCCC2)c1	-23	1	-23	71*	6
Cc1cc(=O)n2[nH]c(C)c(-c3ccc(Cl)cc3)c2n1	-26	-2	-24	46*	-1
COc1ccccc1N1CCN(CCCNC(=O)C2CCCN(c3ncnc4c3nc3n4CCCCC3)C2)CC1 (stereo not drawn)	5	0	-17	76*	-5
Cc1cc(N2CCCC2)nc(N2C3CCC2CC(O)(c2ccc(F)cc2)C3)n1 (stereo not drawn)	-22	0	.	42*	.
COc1ccccc1CNC(=O)C1CCCN(c2nn3cc(-c4ccc(F)cc4)nc3s2)C1 (stereo not drawn)	5	0	.	.	.
CCOc1ccc(OCC)c(NC(=O)CCc2nc3cccnc3n2-c2ccccc2)c1	13	-1	.	.	.
O=C(CSc1ccccc1)NCc1ccc2c(c1)CCN2C(=O)c1ccc(Cl)cc1	10	0	.	.	.
O=C(C1=C(Nc2ccccc2)c2ccccc2S(=O)(=O)N1)c1ccccc1	3	0	-19	40*	-4
O=C(NCCS(=O)(=O)N1CCN(c2ccc(F)cc2)CC1)C(c1ccccc1)c1ccccc1	8	1	.	.	.
Cn1c(=O)[nH]c(=O)c2c1nc(N1CCOCC1)n2CCSc1nnnn1-c1ccccc1	-7	0	-7	37*	6
C[C@@H](C(=O)NC1CCN(Cc2ccccc2)CC1)N1C(=O)N2CCc3c([nH]c4ccccc34)[C@@]2(C)C1=O	-17	0	-86	-23	-4
O=C(Cn1c(=O)n(Cc2ccc3c(c2)OCO3)c(=O)c2ccc(C(=O)NC3CCCCC3)cc21)Nc1ccccc1F	-3	1	.	.	.
CC1CCC(NC(=O)CCS(=O)(=O)c2ccc3c(c2)NC(=O)CS3)CC1 (stereo not drawn)	-1	1	-4	3	-2
O=C1NCCCCC1NC1CC(=O)N(c2ccccc2)C1=O (stereo not drawn)	.	.	19	.	-2
COc1ccc2nc3oc(C(=O)Nc4cccc(C(F)(F)F)c4)cc3cc2c1	-4	1	.	.	.
Cn1c(NCCc2ccccc2)cc(=O)n(C)c1=O	-3	1	0	0	0
CCN(CC)CCOc1nnc(-c2ccc(C)cc2)c2ccccc12	6	0	-12	36*	-4
O=C(C[n+]1ccc2ccccc2c1)Nc1cc(C(F)(F)F)ccc1Cl	-21	1	-33	54*	-1
